Marburg entry inh = qHTS for inhibitors of binding or entry into cells for Marburg Virus; Marburg virus pseudotyped entry inhibition, cell reporter; Potency, µM (doses to about 37.8 µM), hits mostly inhibitors; 300,000 tested, 1.8% active; AID 540276, 2011; calls by dose curve; tested in HEK293 cells
LASV entry inh = qHTS for Inhibitors of binding or entry into cells for Lassa Virus; Lassa virus pseudotype entry inhibition, cell reporter; Potency, µM (series often up to 37.9 µM), usual class: inhibitors; 300,000 tested, 1.2% active; calls by dose curve; tested in HEK293 cells; also: nearly all actives have a fitted effect of over 50% in size
HCMV inh = qHTS Assay for inhibitors of the human cytomegalovirus (HCMV); activity change, negative = inhibition, % at 57.5 µM; HFF cells, HCMV-luciferase reporter, 72 h; hits give low values; 410,000 tested, 4.5% active; in the data active = activity change below about -60%; inconclusive = no clear call, values can overlap the other calls; inactive = above about -39%
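HFF cells seeded 16 h at 37C, treated with compounds, infected with luciferase-reporter HCMV at MOI 1 PFU/cell; luciferase read at 72 h post infection, normalized to buffer-only and Salinomycin controls.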
HCV inh = qHTS Assay for Inhibitors of Hepatitis C Virus (HCV); Huh7.5.1 HCVcc-Cre infection, luciferase reporter, 44 h; Potency, µM (series often up to 41.8 µM), most hits filed as inhibitors; 340,000 tested, 3.4% active
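Luciferase read-out (15 sec integration) after a 15 min room-temperature substrate step quantifies HCVcc-Cre infection. Cells, 1,000 per well, had compound added 4 h post-plating, then virus at ~0.5 moi, and were cultured 44 h.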
Pf growth 96h = Primary qHTS for delayed death inhibitors of the malarial parasite plastid, 96 hour incubation | P. falciparum luciferase reporter growth, 96 h | Potency, µM (doses to about 28.7 µM), usual class: inhibitors | 320,000 tested, 6.9% active
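P. falciparum expressing integrated firefly luciferase, in erythrocytes at 2% hematocrit, 0.05% parasitemia, incubated with compounds 96 h at 37 C, 5% CO2. Growth inhibition read as loss of luminescence; two-generation exposure targets delayed-death apicoplast inhibitors.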
Pf growth 48h = Primary qHTS for delayed death inhibitors of the malarial parasite plastid, 48 hour incubation; AID 504832, 2011; P. falciparum luciferase growth in erythrocytes, 48 h; Potency, µM (titrated, usually from 28.7 µM), actives largely listed as inhibitors; 310,000 tested, 5.9% active
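Read-out is firefly luciferase luminescence from an integrated reporter in P. falciparum, so falling signal marks reduced parasite growth. Infected erythrocytes were at 2% hematocrit and 0.1% parasitemia (final) in Albumax-supplemented RPMI 1640.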
Hits are given with their value; 0 = inactive; ? = inconclusive; - = not tested or not shown; ! = not confirmed by another sample; [ ] = dose if it differs, or a comment. Most compounds without a hit are left out; they make up all but 14% or so of the library. Unless noted, calls follow the shape of the dose curve; as a rule, active = well fitted inhibition curve with a large enough effect; inconclusive = small, poorly fitted or top-dose-only effect, or another doubt; inactive = no such curve, though single readings can be large or run the other way.

SMILES	Marburg entry inh	LASV entry inh	HCMV inh	HCV inh	Pf growth 96h	Pf growth 48h
CCC(=O)Nc1ccccc1-c1nc2ccccc2n(C(CC)C(=O)Nc2cccc(Cl)c2)c1=O (stereo unspecified)	0	0	-108.5	-	-	-
CCNC(=S)N1CCN(c2ccc([N+](=O)[O-])cc2)CC1	0	0	0	0	6.57µM	11.7µM
CC(=O)Nc1cc(NC(C)=O)cc(-c2nc3ccccc3[nH]2)c1	0	0	-108!	0	10µM	0
Cc1cc(C(=O)Nc2ccc(N3CCOCC3)cc2)c2ccccc2n1	0	0	0	?	13µM	9.3µM
COc1ccc(Nc2nc(N)nc(CSc3nc4ccccc4s3)n2)cc1	0	?	0	-	-	-
CN1CCc2c(sc3nc(SCC(N)=O)n(-c4ccc(Cl)cc4)c(=O)c23)C1	-	-	?	?	?	0[0.00184 µM]
Clc1ccc(OCCn2c(-c3ccco3)nc3ccccc32)cc1	0	0	-75	0	12µM	-
O=C(O)c1ccc(NC(=O)c2cc(S(=O)(=O)N3CCCCC3)c(Cl)cc2Cl)cc1	-	0	0	-	-	-
COc1cccc(CNS(=O)(=O)c2c(C)nc3sccn3c2=O)c1	-	-	0	0	0.52µM	0
CCOC(=O)c1sc(NC(=O)CSCc2c(C)noc2C)nc1C	-	-	0	?	?	10µM
CCC(C(=O)Nc1sc(C(N)=O)c(C)c1C(=O)OC)c1ccccc1 (stereo unspecified)	12.6µM	-	0	0	?	0
CCN(CC)S(=O)(=O)c1ccc(C(=O)O)cc1	0	0	0	0	0	0
CCOC(=O)C1C(=O)CC(=O)C(C(=O)OCC)C1c1ccc(O)cc1 (stereo unspecified)	-	-	0	-	-	-
O=C(Nc1ccc(C(=O)N2CCCc3ccccc32)cc1)c1cccs1	11µM	0	0	0	0	0
COc1ccc(-n2c(C)nc(=O)c(-c3ccccc3)c2C)cc1	0	0	0	0	9.28µM	0
COc1ccc(CCNC(=O)c2coc(=O)c(Br)c2)cc1	-	-	0	0	0	0
O=C(CCN1C(=O)c2ccccc2S1(=O)=O)NCc1ccccc1	0	0	0	0	0	0
COc1ccc(NS(=O)(=O)c2ccc3nc(COc4ccc(C#N)cc4)[nH]c3c2)cc1	0	0	0	13µM	?	0
Cc1cccc(NC(=O)c2cc([N+](=O)[O-])ccc2Cl)c1O	0	0	0	0	0	?
C=CCNC(=S)N1CCN(c2ccc([N+](=O)[O-])cc2)CC1	0	0	0	0	?	1.65µM
CCN(C(=O)CSc1nc2scc(-c3ccccc3)c2c(=O)n1N)C1CCS(=O)(=O)C1 (stereo unspecified)	0	0	0	0	-	-
COc1cc(CNCc2ccccn2)ccc1OCC(=O)NC1CCCCC1	0	0	0	0	?	0
O=C(NCCOc1ccccc1)C(=O)NCC1CCCO1 (stereo unspecified)	0	0	0	0	0	0
COc1ccc(C(CNC(=O)c2oc3cc(C)c(Cl)cc3c2C)N2CCCCC2)cc1 (stereo unspecified)	0	0	0	0	0	5.22µM
CCOc1ccc(S(=O)(=O)N(CC)CC)cc1N	0	0	-81	0	?	0
SMILES	Marburg entry inh	LASV entry inh	HCMV inh	HCV inh	Pf growth 96h	Pf growth 48h
Cc1cc(C)c(Cn2c(=O)n(CCC(=O)NCc3ccc4c(c3)OCO4)c(=O)c3ccccc32)c(C)c1	0	0	0	-	-	-
COc1ccccc1Cc1c(-c2ccc(Cl)cc2)nc2ccc(Br)cn12	-	-	0	-	-	-
C[C@H](NC(=O)c1nc[nH]c1C(=O)N1CCN(C(=O)OC(C)(C)C)CC1)C(=O)OCc1ccccc1	-	-	0	0	0	0
COc1ccccc1CNC(=O)C1CCN(S(=O)(=O)c2ccc3c(c2)NC(=O)CO3)CC1	-	-	0	0	10µM	0
O=C(Nc1cccc(C(=O)N2CCOCC2)c1)c1ccccc1	0	0	0	0	5.22µM	0
O=C(Nc1ccc(C(F)(F)F)cc1[N+](=O)[O-])O[C@H]1[C@H](Cc2ccccc2)NS(=O)(=O)[C@H]2C[C@@H]3C=C[C@]12O3	0	-	0	?	?	?
CC(C)[C@@H]1Cc2[nH][nH]c(=O)c2[C@H](c2ccc(F)cc2)O1	-	-	0	-	-	-
Cc1onc(-c2ccccc2)c1NC(=O)Nc1ccc(OC(F)F)cc1	-	-	0	0	4.7µM	6.6µM
Cc1ccc2oc(C(=O)N3CCC(O)(c4ccccc4)CC3)c(C)c2c1	-	-	0	0	10.4µM	?
NNC(=O)c1oc2nc(-c3ccccc3)cc(-c3ccccc3)c2c1N	?	?	0	0	?	-
Cc1ccc(C2Nc3ccccc3-n3c(-c4ccccc4)c4c(=O)n(C)c(=O)n(C)c4c32)o1 (stereo unspecified)	0	0	0	-	-	-
CC1(C(=O)Nc2ccc3c(c2)OCCO3)CN(S(C)(=O)=O)CC(=O)N1CCc1ccccc1 (stereo unspecified)	-	-	0	-	-	-
Cc1cccc(NS(=O)(=O)c2c(C)nc3sccn3c2=O)c1C	-	0	0	-	-	-
CC(NC1CCCCC1)C(O)C12CC3CC(CC(C3)C1)C2 (stereo unspecified)	7.3µM	?	0	?	-	7.4µM
Cc1cccc(N2C(S)=C(C#N)C(=O)NC2c2ccco2)c1 (stereo unspecified)	?	0	-68	0	0	0
COc1cc(OC)c(C2N(c3cc(C)on3)C(=O)C3CCCN32)cc1OC (stereo unspecified)	?	0	0	0	4.7µM	0
CCN(CC)CCn1c2ccccc2c2nc3ccc([N+](=O)[O-])cc3cc21	?	?	-98.3	?	?	?
Brc1cccc(OCCCNC2CCCC2)c1	-	-	0	0	12µM	?
O=S(=O)(c1ccc(F)cc1)c1snnc1-c1ccccc1	?	?	-88.0	0	?	9.28µM
C=C(c1ccccc1)[C@@H](C#N)C1CCCC1	-	-	0	-	-	-
COc1cc(-c2cc(=O)c3c(O)cc(O)cc3o2)cc(OC)c1OC	-	-	0	-	-	-
Cc1cccc(-c2nnc(SCC(=O)N3c4ccccc4CCc4ccccc43)n2C)c1	?	0	-70	?	0	?
CCc1ccc2oc(-c3ccc(OC)cc3)cc(=Nc3cccc(C(=O)O)c3)c2c1	?	?	0	?	?	0
CCNc1nc(OC)nc(Oc2ccc(C(=O)OC)cc2)n1	0	?	0	0	-	?
CC1(C(=O)Nc2cccc3cccnc23)CCN1C(=O)Cc1ccc(Cl)cc1Cl (stereo unspecified)	-	-	0	-	-	-
CN(C)c1cccc(N=C2C=C(N3CCOCC3)CC(C)(C)C2)c1	0	0	0	0	0	?
Cc1ccccc1NC(=O)N1CCN(c2ncccn2)CC1	-	-	0	0	2.3µM	0
Nc1nc2ccccc2n1CCOc1ccc(F)cc1	-	-	0	0	15µM	8.3µM
